How the values were obtained:
Conditions in all cases: concentration: 1 μM, replicates: in singlicate; n = 1
EPHA3 = tested on: EPHA3
EPHA4 = tested on: EPHA4
EPHA5 = tested on: EPHA5
EPHA6 = tested on: EPHA6
EPHA7 = tested on: EPHA7
EPHA8 = tested on: EPHA8
EPHB1 = tested on: EPHB1
EPHB2 = tested on: EPHB2
EPHB3 = tested on: EPHB3
EPHB4 = tested on: EPHB4
EPHB6 = tested on: EPHB6
ERBB2 = tested on: ERBB2
ERBB3 = tested on: ERBB3
ERBB4 = tested on: ERBB4
ERK1 = tested on: T1, ERK1
T1 construct: gene MAPK3

ERK2 = tested on: T2, ERK2
T2 construct: gene MAPK1

ERK3 = tested on: T3, ERK3
T3 construct: gene MAPK6

ERK4 = tested on: T4, ERK4
T4 construct: gene MAPK4

ERK5 = tested on: T5, ERK5
T5 construct: gene MAPK7

ERK8 = tested on: T6, ERK8
T6 construct: gene MAPK15
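Note: KINOMEscan kinase panel screen.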

SMILES | %Inh (EPHA3) | %Inh (EPHA4) | %Inh (EPHA5) | %Inh (EPHA6) | %Inh (EPHA7) | %Inh (EPHA8) | %Inh (EPHB1) | %Inh (EPHB2) | %Inh (EPHB3) | %Inh (EPHB4) | %Inh (EPHB6) | %Inh (ERBB2) | %Inh (ERBB3) | %Inh (ERBB4) | %Inh (ERK1) | %Inh (ERK2) | %Inh (ERK3) | %Inh (ERK4) | %Inh (ERK5) | %Inh (ERK8)
CCc1nc(-c2cccc(C)c2)c(-c2ccnc(NCc3ccccc3)c2)s1 | 0% | 0% | 0% | 17% | 4% | 11% | 15% | 6% | 0% | 3% | 5% | 22% | 2% | 3% | 0% | 11% | 0% | 5% | 3% | 0%
CCCCCc1nc2c(N)ncnc2n1CCCCC [SKF-97255] | 0% | 10% | 0% | 5% | 0% | 0% | 5% | 0% | 5% | 0% | 6% | 4% | 0% | 0% | 0% | 0% | 0% | 0% | 0% | 29%
c1ccc(-c2cc(-c3c[nH]nc3-c3ccccn3)ccn2)cc1 [GW576604] | 15% | 0% | 0% | 0% | 0% | 0% | 20% | 0% | 0% | 7% | 0% | 0% | 16% | 52% | 8% | 0% | 0% | 3% | 0% | 0%
CC(C)(C)n1cnc2c(N)ncnc21 [SKF-97359] | 0% | 0% | 0% | 0% | 0% | 7% | 0% | 0% | 0% | 0% | 0% | 37% | 17% | 22% | 0% | 0% | 10% | 15% | 4% | 8%
NS(=O)(=O)c1cccc(-c2ccc3ncc(N4CCOCC4)nc3c2)c1 [GSK1535721] | 11% | 8% | 0% | 8% | 3% | 11% | 5% | 6% | 9% | 17% | 25% | 32% | 11% | 1% | 0% | 0% | 0% | 0% | 10% | 0%
